Data: PubChem BioAssay (NCI)
Several values for one entry are separate records, joined by “and”; a condition that tells them apart may be missing. Equal values may be shown once. This is part of a sample that, as a whole, favours compounds with a hit. Of some 79,000 tested, about 15% had one in any assay. No stated cut-off is given here; in the data, active means growth inhibition above about 70%; inactive means the rest.

Assays:
[1] = NCI Yeast Anticancer Drug Screen. Data for the rad50 strain (AID 155);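 further: 0% = growth of vehicle-only cultures of the same strain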; conditions: S. cerevisiae rad50 strain growth inhibition, hits give high values; at 50.0 µM unless noted
How it was run: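 DNA repair mutant yeast, compound exposure, growth read-out; inhibition is taken relative to vehicle.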

[2] = NCI Yeast Anticancer Drug Screen. Data for the mec2-1 strain (AID 157); conditions: S. cerevisiae mec2-1 strain, hits give high values; at 50.0 µM unless noted
How it was run: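 Cells of the genetically defined mec2-1 yeast strain are incubated with test compound. Inhibition of growth is calculated against vehicle-treated controls.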

[3] = NCI Yeast Anticancer Drug Screen. Data for the sgs1 mgt1 strain (AID 161);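 further: 0% = growth of cultures given vehicle only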; conditions: S. cerevisiae sgs1 mgt1 strain, hits give high values; at 50.0 µM unless noted
How it was run: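 Mutant yeast exposed to compound; growth scored against vehicle-only wells.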

[4] = NCI Yeast Anticancer Drug Screen. Data for the cln2 rad14 strain (AID 165);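 further: 0% = growth equal to vehicle treated cultures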; conditions: S. cerevisiae cln2 rad14 strain, hits give high values; at 50.0 µM unless noted
How it was run: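 The screen exposed genetically defined yeast (cln2 rad14) to test compounds and scored growth inhibition relative to vehicle-treated controls.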

[5] = NCI Yeast Anticancer Drug Screen. Data for the bub3 strain (AID 167); conditions: S. cerevisiae bub3 mutant strain, hits give high values; at 50.0 µM unless noted
How it was run: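 In this screen, a yeast mutant lacking normal mitotic checkpoint function is challenged with compound. Relative growth versus vehicle gives the inhibition value.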

[6] = NCI Yeast Anticancer Drug Screen. Data for the mlh1 rad18 strain (AID 175); conditions: S. cerevisiae mlh1 rad18 strain growth inhibition, hits give high values; at 50.0 µM unless noted
How it was run: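 Compound-treated yeast growth, normalised to vehicle controls. Strain bears defined DNA repair mutations.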

Measured: growth inhibition

COc1cc(C=O)c(Cl)cc1OC(C)=O
inactive: [1] 32.9% | [2] 21.9% | [3] 36.4% | [4] 32.8% | [5] -10.1% | [6] 27.9%

CC(=O)c1cc2c(cc1O)oc1c(C)ccc(C)c12
inactive: [1] 20.8% | [2] -3.4% | [3] 5.55% | [4] 18.2% | [5] -29.7% | [6] -13.8%

Cc1ccnc(NS(=O)(=O)c2ccc(N=[N+]=[N-])cc2)n1
inactive: [1] -3.2% | [2] -6% | [3] 1.9% | [4] -7.4% | [5] -17.6% | [6] -14%

O=C(c1ccccc1)c1ccc(O)cc1
inactive: [1] 3.5% | [2] 3.05% | [3] 21.4% | [4] 13.9% | [5] -1.75% | [6] 24.9%

CSc1nc(C)cc(Nc2ccc(O)c(CN3CCCCC3)c2)n1
inactive: [1] 19.4% | [2] -20.3% | [3] -27.3% | [4] 10.4% | [5] -32.6% | [6] 2.6%

CCCOC(=O)c1cccnc1
inactive: [1] -13.2% | [2] -29.6% | [3] -14.7% | [4] 0.7% | [5] -6.75% | [6] -8.65%

NNC(=O)Cc1ccc(Cl)c2ccccc12
inactive: [1] 5.8% | [2] -17.9% | [3] 3.6% | [4] -75.9% | [5] -5.2% | [6] 8.85%

CCCCOC(=O)/C=C/C(=O)OCCCC
inactive: [1] -34.6% | [2] 9.6% | [3] 8.85% | [4] 4% | [5] -0.45% | [6] 43.9%

N#C/C(=C/c1ccccc1)c1ccccc1
inactive: [1] 42.5% | [2] 12.6% | [3] 24.6% | [4] 14.5% | [5] 40.9% | [6] 24.1%

ClC(Cl)CN(Cc1ccccc1)c1ncc[nH]1
inactive: [1] 22.5% | [2] 6.25% | [3] 28% | [4] -59.2% | [5] 8.05% | [6] 17.6%

CCOC(=O)c1c(SCc2ccccc2)nc2c3ccccc3ccn12
inactive: [1] -18.2% | [2] -18.6% | [3] -29.9% | [4] -1.15% | [5] -20.9% | [6] -57.5%

O=C(NCCCl)c1ccc(Cl)c(Cl)c1
inactive: [1] 2.8% | [2] 0.25% | [3] 4.95% | [4] -20.9% | [5] 12.8% | [6] 3.7%

CN(C)c1c2ccccc2c(NC=O)c2ccccc12
inactive: [1] 3.45% | [2] -14.9% | [3] 11.7% | [4] 24.6% | [5] -1.05% | [6] 9%

CCCCCCCCCCC1CC(=O)OC1=O (stereo unspecified)
inactive: [1] 17.2% | [2] 14.7% | [3] 29.6% | [4] 9.45% | [5] 9.25% | [6] 8.3%

Nc1ccc2c(c1)C(=O)c1cc(Cl)cc(Cl)c1-2
inactive: [1] 0% | [2] -4.75% | [3] -0.5% | [4] -44% | [5] 7.05% | [6] 2.25%

C[N+](C)(CCCCCCCCCC[N+](C)(C)CC(=O)c1ccccc1)CC(=O)c1ccccc1
inactive: [1] 36.2% | [2] -7.25% | [3] 24.7% | [4] -11.8% | [5] 0.4% | [6] 18.1%

N#CCCC(CC#N)N1CCN(CCO)CC1 (stereo unspecified)
inactive: [1] -35.1% | [2] -43.9% | [3] -18.7% | [4] -21.2% | [5] -0.95% | [6] -39.4%

O=C(O)CCCCCCCC(=O)O
inactive: [1] 15.4% | [2] -0.45% | [3] 16.9% | [4] -3.05% | [5] 5.5% | [6] 27.2%

Nc1ncnc(N)c1NC(=O)c1cccnc1
inactive: [1] 8.7% | [2] -6% | [3] 7.65% | [4] -40% | [5] -2.05% | [6] 5.5%

Cc1cc(C)c(-c2c(C)cc(C)c(C(=O)c3ccc([N+](=O)[O-])cc3)c2C)c(C)c1C(=O)c1ccc([N+](=O)[O-])cc1
inactive: [1] 25.7% | [2] 2.85% | [3] 11.8% | [4] 9.25% | [5] 3.2% | [6] 8.85%

CN(C)Cc1ccccc1
inactive: [1] 28.8% | [2] 15.8% | [3] 14.8% | [4] -58% | [5] 11.1% | [6] 17.6%

O=C1/C(=C/c2cccc([N+](=O)[O-])c2)Cc2ccccc21
inactive: [1] 12.7% | [2] -5.9% | [3] 5.65% | [4] 14.1% | [5] 17.6% | [6] 5.05%

Cc1nc2c(=O)[nH]c(=O)[nH]c2s1
inactive: [1] -12.6% | [2] 5.05% | [3] -4.2% | [4] -12% | [5] -7.5% | [6] -8.6%

Brc1cccc(C=NC23CC4CC(CC(C4)C2)C3)c1
inactive: [1] 13.7% | [2] -13.8% | [3] 12.4% | [4] -52.1% | [5] -13.3% | [6] -4.6%

O=C1OC(c2ccccc2)=C2CCC3CCCCN1C23 (stereo unspecified)
inactive: [1] -2.15% | [2] -29.7% | [3] 12.8% | [4] 23.4% | [5] 34.6% | [6] 9.25%

COc1cc(C(O)C2C(=O)OCC2C2(c3ccc4c(c3)OCO4)SCCCS2)cc(OC)c1OC (stereo unspecified)
inactive: [1] 36.1% and -8.8% | [2] -2.8% and -8.95% | [3] 35.4% and -21.5% | [4] 7.2% and 1.7% | [5] 10.1% and -2.95% | [6] 1.45% and 17.2%

O=c1[nH]c(Br)nc2c(N3CCCCC3)c[nH]c12
inactive: [1] 12.7% | [2] -0.45% | [3] -7.2% | [4] 4.35% | [5] -3.05% | [6] 11.6%

Cc1ccc(S(=O)(=O)n2cc(C#N)c(C#N)c2)cc1
inactive: [1] -10.8% | [2] 2.25% | [3] 10.8% | [4] -28.6% | [5] 16.3% | [6] 7.15%

CC(=O)N1C(Nc2cnc3ccccc3c2)CCN1c1ccccc1 (stereo unspecified)
inactive: [1] -31.4% | [2] -48.6% | [3] -13.8% | [4] 0.4% | [5] 1.25% | [6] -14%

O=C(O)/C=C/c1cccc(F)c1
inactive: [1] -16.6% | [2] -12.2% | [3] -4.9% | [4] -15.9% | [5] -17% | [6] 10.2%

CSC(=S)OC(C)CC(C)C (stereo unspecified)
inactive: [1] 37.6% | [2] -3.95% | [3] 30.7% | [4] -12.1% | [5] 6.95% | [6] 25.5%

O=C1c2cc3c(cc2CC12Cc1cc4c(cc1C2=O)CCC4)CCCC3 (stereo unspecified)
inactive: [1] 6.45% | [2] -52.5% | [3] 1.45% | [4] -29.1% | [5] 0.35% | [6] -22.5%

CCCCCSC(=O)C(N)=O
inactive: [1] 10.9% | [2] 7.45% | [3] 6.7% | [4] -25.8% | [5] -7.45% | [6] 4%

O=C1OC(c2ccccc2)=N/C1=C\c1ccccc1
inactive: [1] -24% and 23.1% | [2] -12.6% and 10.6% | [3] -15.5% and 20.9% | [4] -5.7% and -23.2% | [5] 3.9% and -15.2% | [6] -8.7% and 26.8%

CNC(=O)N(CCCCC(NC(C)=O)C(=O)NCc1ccccc1)Cc1ccccc1 (stereo unspecified)
inactive: [1] -12.3% | [2] -23.2% | [3] -15.8% | [4] -12.4% | [5] -7.1% | [6] -12.8%

O=c1[nH]c2cc(Cl)ccc2nc1/C(=N\O)C(O)c1ccc([N+](=O)[O-])cc1 (stereo unspecified)
inactive: [1] 8% | [2] 14.2% | [3] -21.2% | [4] -24.6% | [5] -17.2% | [6] -5%

CC1=C(C(=O)Nc2ccccc2)C(c2ccc3c(c2)OCO3)C(C(=O)Nc2ccccc2)=C(C)N1
inactive: [1] 38.3% | [2] 33.5% | [3] 10.5% | [4] 17.1% | [5] 38.5% | [6] 27.1%

Cc1nc2c(cc1C(=O)NN)c(=O)n(C)c(=O)n2C
inactive: [1] 8.8% | [2] -1.9% | [3] -8.5% | [4] -5.85% | [5] -8.05% | [6] 31.6%

O=C(CNC(=O)C(Cc1ccccc1)N1C(=O)c2ccccc2C1=O)Nc1ccccc1 (stereo unspecified)
inactive: [1] 34.4% | [2] -1.55% | [3] 46.3% | [4] 5% | [5] 17.4% | [6] 6.55%

COC(=O)/C=C(\C(=O)OC)N1CCCCC1
inactive: [1] 1.55% | [2] -3.8% | [3] -6.55% | [4] -29.9% | [5] 2.3% | [6] -23.1%

CC(C)CC(NC=O)C(=O)O (stereo unspecified)
inactive: [1] 11.2% | [2] 1.85% | [3] -0.4% | [4] 9.45% | [5] -0.3% | [6] 8.35%
